Measured values taken from the supplement of paper PMC6555819.

Key:
Test in all cases: PBM binding z-score (relative to random genomic background probes); higher = stronger binding; sequences stand for … in GC…GCGATTGACAGCGTAGAATGAAGG
[1] = tested on: PPARg:RXRa DBDmut IVT, anti-RXR (DBD mutation: RXRa K156A/R161A, NR concentration 270 nM, RXRa partner concentration 90 nM)
Summary of the method: (§1)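 Antibodies against each partner of ligand-free nuclear receptor dimers (one per run) detected binding on custom Agilent 4×180K protein-binding microarrays after 1 h incubation. The double-stranded probes had 34-nt variable regions carrying direct-repeat seeds, single-nucleotide variants, half-site ablations and random human genomic background sequences. Binding z-scores, from regression-normalized fluorescence, use the random background probes as reference.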

[2] = tested on: PPARg:RXRa IVT, anti-PPARg (NR concentration 270 nM, RXRa partner concentration 90 nM)
Summary of the method: as §1

[3] = tested on: PPARg DBDmut:RXRa IVT, anti-PPARg (DBD mutation: PPARg1 K132A/R137A, NR concentration 270 nM, RXRa partner concentration 90 nM)
Summary of the method: as §1

[4] = tested on: PPARg DBDmut IVT, anti-PPARg (DBD mutation: PPARg1 K132A/R137A, NR concentration 270 nM)
Summary of the method: as §1

[5] = tested on: PPARg homodimer (NR concentration 180 nM)
Summary of the method: as §1

[6] = tested on: PXR:RXRa (NR concentration 270 nM, RXRa partner concentration 90 nM)
Summary of the method: as §1

[7] = tested on: PXR homodimer (NR concentration 270 nM)
Summary of the method: as §1

[8] = tested on: RARa:RXR (NR concentration 270 nM, RXRa partner concentration 90 nM)
Summary of the method: as §1

[9] = tested on: RARa homodimer (NR concentration 270 nM)
Summary of the method: as §1

[10] = tested on: RARb:RXRa (NR concentration 270 nM, RXRa partner concentration 90 nM)
Summary of the method: as §1

Sequence	PBM binding z-score [1]	PBM binding z-score [2]	PBM binding z-score [3]	PBM binding z-score [4]	PBM binding z-score [5]	PBM binding z-score [6]	PBM binding z-score [7]	PBM binding z-score [8]	PBM binding z-score [9]	PBM binding z-score [10]
CCTCGGATGACAGAAGGTCAGAGCTGTCCGCTTT	0.0182	-0.0257	-1.19	-1.32	1.51	1.5	0.235	1.85	0.773	2.59
CAAACTAGGTCACGAAAGGTCAAAGTCGAATGAC	8.54	9.04	3.28	2.22	5.79	7.14	2.95	7.8	3.54	5.84
TCTTGTAGATCAGCAGGTTAGGAAAGCTGGCCAA	1.65	0.124	-0.587	-0.926	0.0866	-0.035	-0.454	0.152	0.51	0.179
CCTACTGGGCCAAGGGCATTGATCAGTCAAAGCA	2.73	3.65	-0.869	-1.53	0.181	-0.452	-0.173	-0.637	-1.18	0.896
TCATATAGGTAATACAGGCGAAAGTCGGCATCTA	3.6	2.22	1.28	0.916	0.655	0.46	0.00877	0.48	0.962	0.247
TTACCAAGGTGAGCTGATGTCGTTGATCCAACTC	1.17	1.55	-0.517	0.259	-0.264	0.24	-0.552	0.2	-0.759	0.933
TCGAGTAGGTTAGTCGGGGCATTAAGCCAACATA	2.22	1.85	-0.456	0.127	0.173	0.149	-0.182	0.471	-0.436	0.306
TCATATAGGTAATACAGGTGAACGTCGGCATCTA	4.33	3.64	1.21	1.68	1.2	0.756	0.663	1.55	2.19	0.705
ACCGACAGGTGAGTGAAGGTAACTCAGCTGGACG	0.224	0.64	0.0319	-0.41	-0.391	-0.571	-0.481	-0.0449	-0.642	0.605
CGAACGAGGGCATGAGTCGATAGCAAATGCCGAT	2.97	1.89	-0.75	-0.876	0.211	0.0627	-0.737	0.1	-0.456	1.81
TCTAGCAGGCCAGAGGGTCGCTCAAGAGGTACGG	0.74	-0.213	-1.68	-1.41	-0.918	-0.366	-0.896	-0.208	-1.48	0.463
TCTATTACTTGATTAGGGCAACCGAAACAGCGGA	2.08	1.45	0.681	1.58	0.91	0.583	0.132	0.779	1.04	0.983
TCATATAGGTAAATGCTAGGTGTAAGTCCGATCT	3.8	1.94	0.286	1.15	0.2	0.655	-0.0284	0.00446	1.01	0.377
AGTCAAAGTTCACTATGTAACGTAAGATTCAGCT	0.152	2.39	1.02	0.578	1.55	3.59	1.72	2.7	0.755	4.57
CAAACTAGGTCACGAAAGGTTAAAGTCGAATGAC	8.39	9.07	2.59	1.97	3.32	5.8	0.579	5.4	1.18	5.01
GCTAGCAGGCCAATTGGGTCACTCAATGACGGGC	2.36	3.11	-0.977	-0.884	-0.0833	0.184	-0.704	0.585	-0.664	1.54
CCTGTTAGTTGACCATAAGGGCAACCGAAGCTCG	0.268	0.863	0.531	0.804	1.39	0.426	0.794	0.804	1.03	1.74
AGAATGAGGTTATTAAGATCAGGAAATTGCGGTC	2.71	2.49	1.18	0.481	0.657	1.3	0.566	1.3	0.579	1.42
CGTCCAAGGTCAGAGAGGTCAGGGAATGCCGAGT	2.19	3.4	0.15	0.231	4.31	5.87	10.6	5.44	1.09	5.55
ACCGAAAGGTCGTGAGGTGAGTATACAGAAAGGC	0.638	2.23	0.794	0.846	1.51	3.29	-0.242	4.22	0.0801	4
CTTACTGGGCCACGAAAGGTCATTGATTCAGTGA	7.15	7.26	1.25	0.41	3.04	5.88	2.14	5.98	0.212	4.38
ACTATTAGTTGACCTAGGGCAACCGATACGACGC	1.31	2.56	0.917	1.25	1.64	2.05	0.901	2.79	0.637	2.18
ACATGTAGGTTACATCCGGGTCATTCAGGCTATG	6.27	6.09	4.52	4.01	3.27	3.95	2.86	3.98	0.622	2.43
GGAACGAGGGCAGTCGAGTTGATAGCATGGCGAT	2.24	1.29	-0.319	-0.59	-0.872	1.83	-0.252	-0.0532	-0.989	1.77
